Compound activity deposited in PubChem BioAssay by National Center for Advancing Translational Sciences (NCATS).
An excerpt weighted towards active compounds, which were near 1.2% of everything screened.
TexasRed fluor: Total Fluorescence Counterscreen for Inhibitors of the Interaction of Thyroid Hormone Receptor and Steroid Receptor Coregulator 2; 280,000 tested, 0.29% active; Potency, µM (doses to about 106 µM), inactives show at the top dose fluorescence change, negative = quenching; TRb/SRC2 Texas Red total fluorescence interference; AID 1479, 2009; active = well fitted curve in either direction with a large enough effect; inconclusive = small, poorly fitted or top-dose-only effect
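Human TRb ligand-binding domain at 0.6 uM with 20 nM Texas Red SRC2 peptide in Tris buffer containing 1 uM T3 and 5% DMSO, incubated with compound 5 h at ambient temperature. Total fluorescence (555/632 nm) calculated as parallel + 2 × perpendicular.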
KAT2A inh: qHTS Assay for Inhibitors of GCN5L2; 390,000 tested, 0.21% active; AID 504327, 2011; Potency, µM (top dose mostly 58.9 µM), for the others: at the top dose activity change, negative = inhibition, hits mostly inhibitors; GCN5L2 HAT assay, ThioGlo1 CoA-SH fluorescence
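Enzyme at 20nM final was mixed with library compounds for 15 min at room temperature. Peptide H3(1-25) at 75uM, acetyl-CoA at 70uM and ThioGlo1 at 50uM were then added. Plates were read immediately and after 20 min (Ex340nm/Em540nm).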
VDR inh: Inhibitors of the vitamin D receptor (VDR): qHTS; Vitamin D3 receptor (Homo sapiens), P11473; VDR-SRC2-3 peptide fluorescence polarization, 2 h; Potency, µM, without a hit: max response, negative = inhibition, hits mostly inhibitors; 400,000 tested, 0.93% active; AID 504847, 2011
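Measured by FP: displacement of SRC2-3 coactivator peptide from VDR by library compounds, following a two-hour ambient incubation.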
GoLoco inh red: qHTS Assay for Inhibitors of RGS12 GoLoco Motif Activity (Red Fluorophore) | Guanine nucleotide-binding protein G(i) subunit alpha-1 (Homo sapiens), P63096 | Gai1:RGS12 GoLoco peptide FP, rhodamine, 10 min | Potency, µM (top dose mostly 61.6 µM), inactives show top-dose activity, negative = inhibition, usual class: inhibitors | 230,000 tested, 0.44% active; active = well fitted inhibition curve with a large enough effect, not every such curve was filed as active; inactive = no such curve, though single readings can be large or run the other way; note: nearly all actives have a fitted effect of over 30% in size
TRb SRC2 PPI: qHTS for Inhibitors of the Interaction of Thyroid Hormone Receptor and Steroid Receptor Coregulator 2; TRbeta-SRC2 peptide binding, fluorescence polarization; receptor liganded with 1 µM T3; Potency, µM (highest dose often 106 µM), without a hit: at the top dose activity change, negative = inhibition, most hits filed as inhibitors; Thyroid hormone receptor beta (Homo sapiens), P10828; 280,000 tested, 0.065% active;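 note: plate controls were bound peptide for no effect and peptide without receptor for full effect; nearly all actives have a fitted effect of over 50% in size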
Target sequence (P10828 whole entry, looked up): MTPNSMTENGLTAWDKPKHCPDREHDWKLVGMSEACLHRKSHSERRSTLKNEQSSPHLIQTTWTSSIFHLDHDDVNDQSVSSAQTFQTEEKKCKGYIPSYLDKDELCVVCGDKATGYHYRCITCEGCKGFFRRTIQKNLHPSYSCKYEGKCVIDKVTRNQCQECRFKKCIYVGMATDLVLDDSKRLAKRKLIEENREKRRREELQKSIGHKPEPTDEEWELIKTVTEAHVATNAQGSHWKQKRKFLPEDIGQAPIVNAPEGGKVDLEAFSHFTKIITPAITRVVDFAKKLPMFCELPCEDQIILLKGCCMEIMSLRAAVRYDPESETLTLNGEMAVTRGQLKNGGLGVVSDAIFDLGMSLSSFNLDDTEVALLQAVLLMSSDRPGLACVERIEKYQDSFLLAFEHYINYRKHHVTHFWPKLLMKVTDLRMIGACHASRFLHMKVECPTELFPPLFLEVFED
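Each compound concentration gave % activity, normalized to unbound and bound Texas Red SRC2 controls, from polarization read after 5 hr ambient incubation with T3-loaded human TRb LBD.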
Numbers without * were called inactive; u = inconclusive; x = not tested or not shown; [ ] = another dose, or the depositor's remark. Unless noted, calls come from the whole dose curve; as a rule, active = well fitted curve in the direction sought with a large enough effect; inconclusive = small, poorly fitted or top-dose-only effect, or another doubt; inactive = no such curve, though single readings can be large; an effect the other way counts as inactive or inconclusive. Unless noted, % is set by controls: 0 for no effect and ±100 for the full control effect; potency is the fitted concentration of half-maximal effect.

SMILES | TexasRed fluor | KAT2A inh | VDR inh | GoLoco inh red | TRb SRC2 PPI
Cc1ccc(NC(=O)CSc2ncc(S(=O)(=O)c3ccccc3)c(=O)[nH]2)cc1C | 0.0003µM*[quencher] | 0% | -5% | 5% | -22%[53 µM]
O=C(CCCN1C(=O)S/C(=C/C=C/c2ccccc2)C1=O)Nc1ccc(C(=O)O)cc1 | x | -16% | 32µM* | x | x
O=C(C=Cc1cccs1)c1ccc(Cl)s1 | x | x | 40µM* | x | x
CCNc1nc(NCC)nc(-n2cc(C(=O)c3cc(Cl)ccc3O)cn2)n1 | x | x | 3% | x | x
COC(=O)C1=C(C)OC(N)=C(C#N)C1c1ccccc1 (configuration not stated) | 2% | -3% | 1% | 21% | -17%
CSC1=NC(C)(C)C=C(/C=C/c2ccc(Cl)cc2)N1 | -2% | -15% | 32µM* | 18% | -8%
CCOc1ccc(S(=O)(=O)N(C(=O)c2ccco2)c2cc3sc(=O)oc3c3ccccc23)cc1 | 1% | u | 32µM* | 1% | -10%
Cc1cccc(OCCN2C(=O)C(=O)c3cc(C)ccc32)c1 | -1% | -2% | 71µM* | 10% | -4%
COc1cccc(C=Nc2cccnc2)c1O | -9% | -5% | x | 3% | 6%
Cc1ncc(CO)c(/C=N/NC(=S)Nc2ccc(Cl)c(Cl)c2)c1O | -2% | -20% | u | 25% | 3%
Fc1ccc(Nc2ncnc3ccc(-c4ccoc4)cc23)cc1 | x | u | 40µM* | 7% | x
O=C(C1CCCO1)N1CCN(Cc2c(O)ccc3ccccc23)CC1 (configuration not stated) | -2% | -5% | 50µM* | -10% | -22%
CCCN(CCC)CCCNC(=O)c1nn(C)c2c1CS(=O)(=O)c1ccccc1-2 | 50µM*[quencher] | 2% | 12% | x | -17%
c1ccc(CNc2cc(-c3ccoc3)ncn2)cc1 | x | -17% | 13µM* | 29% | x
COc1ccc(-n2cc(-c3ccccc3)[nH]c2=S)cc1 | -5% | 10% | -2% | 3% | -3%
CC1(c2ccccc2)NC(=O)N(CC(=O)NCCC2=CCCCC2)C1=O (configuration not stated) | 1% | 28µM* | -15% | 15% | 11%
CC(=O)NC1C(O)O[C@H](C(=O)O)[C@@H](O)[C@@H]1O (some centres not stated) | -2% | -22% | 1% | x | -3%
CC[C@H](C)[C@H](NC(=O)[C@H](Cc1ccc(O)cc1)NC(=O)[C@H](CCCNC(=N)N)NC(=O)[C@H](CCCNC(=N)N)NC(=O)[C@H](CC(C)C)NC(=O)[C@H](CCC(N)=O)NC(=O)[C@@H](NC(=O)[C@H](CCC(=O)O)NC(=O)[C@H](Cc1ccc(O)cc1)NC(=O)[C@H](CCC(N)=O)NC(=O)[C@H](C)NC(=O)[C@H](CCCNC(=N)N)NC(=O)[C@H](CCC(N)=O)NC(=O)[C@H](CCC(=O)O)NC(=O)[C@H](Cc1cnc[nH]1)NC(=O)[C@@H](NC(=O)[C@H](C)NC(=O)[C@H](Cc1ccc(O)cc1)NC(=O)[C@H](CC(=O)O)NC(=O)CNC(=O)[C@@H]1CCCN1C(=O)[C@H](Cc1ccc(O)cc1)NC(=O)[C@H](CCSC)NC(=O)[C@@H]1CCCN1C(=O)[C@H](CCC(=O)O)NC(=O)[C@H](CC(C)C)NC(=O)[C@@H]1CCCN1C(=O)[C@H](C)N)[C@@H](C)O)[C@@H](C)O)C(=O)N[C@@H](CC(N)=O)C(=O)N[C@H](C(=O)N[C@@H](CC(C)C)C(=O)N[C@H](C(=O)N[C@@H](CCCNC(=N)N)C(=O)N1CCC[C@H]1C(=O)N[C@@H](CCCNC(=N)N)C(=O)N[C@@H](Cc1ccc(O)cc1)C(N)=O)[C@@H](C)O)[C@@H](C)O | -6% | 45% | 7% | x | 0%
Cc1c(C)c2c(OCC(=O)N3CCC(C(=O)O)CC3)cc3c(c2oc1=O)CCC(C)(C)O3 | x | 16µM* | 1% | x | x
O=S(=O)(O)CCCc1cccc2ccccc12 | x | x | x | 8%[14.2 µM] | x
Cc1ccc(S(=O)(=O)SCCCSS(=O)(=O)c2ccc(C)cc2)cc1 | x | x | 50µM* | x | x
CC(=O)c1ccc(S(=O)(=O)Nc2ccc(-c3cn4c(C)csc4n3)cc2)cc1 | 1% | -9% | 25µM* | x | 0%
CC(=O)OC(C(=O)Nc1nccs1)c1ccccc1 (configuration not stated) | x | 1% | 20% | x | x
Cc1cc(C(=O)COC(=O)CNS(=O)(=O)c2ccc3ccccc3c2)c(C)n1-c1ccccc1 | 200µM*[quencher] | -9% | u | 16% | -11%
Oc1ccc2ccccc2c1/C=C\c1ccc2c(Br)cc(Br)c(O)c2n1 | x | x | x | 8%[14.2 µM] | x
SMILES | TexasRed fluor | KAT2A inh | VDR inh | GoLoco inh red | TRb SRC2 PPI
CC(C)N1C(=O)/C(=C\c2nc3ccccc3c(=O)n2-c2ccccc2)c2ccccc21 | -5% | -9% | 71µM* | 8% | 1%
CN1C/C(=C/c2ccc(B(O)O)cc2)C(=O)/C(=C/c2ccc(B(O)O)cc2)C1 | -3% | -18% | 4.5µM* | x | 20%
O=C(O)c1nnsc1-c1ccc(-c2snnc2C(=O)O)cc1 | x | x | x | -2%[14.2 µM] | x
COc1ccccc1NC(=O)CC(C)=O | -3%[201 µM] | x | x | x | -1%[201 µM]
CCOC(=O)c1c(C)oc2ncnc(N3CCN(c4ccc(C)cc4C)CC3)c12 | 1% | 0% | -24% | x | 4%
O=C(Nc1ccc(-c2nc3ccccc3s2)cc1)C1=COCCO1 | 0% | -5% | -13% | 13% | 3%
